# Measured values as given in the supplement of paper PMC8728848.
# About 410 targets per protein were measured; listed, in parts, are those with the strongest signals and a random draw of the rest.
# B1: AAL (Aleuria aurantia), P18891 (protein)
# chain: PTEFLYTSKIAAISWAATGGRQQRVYFQDLNGKIREAQRGGDNPWTGGSSQNVIGEAKLFSPLAAVTWKSAQGIQIRVYCVNKDNILSEFVYDGSKWITGQLGSVGVKVGSNSKLAALQWGGSESAPPNIRVYYQKSNGSGSSIHEYVWSGKWTAGASFGSTVPGTGIGATAIGPGRLRIYYQATDNKIREHCWDSNSWYVGGFSASASAGVSIAAISWGSTPNIRVYWQKGREELYEAAYGGSWNTPGQIKDASRPTPSLPDTFIAANSSGNIDISVFFQASGVSLQQWQWISGKGWSIGAVVPTGTPAGW
# Tests used:
# Experiment in all cases: glycan array binding signal (z-score within array); higher = stronger binding
# Conditions in all cases: glycan notation: IUPAC condensed, linker removed
# [1] = molecular target: Fuc(a1-2)Gal(b1-3)GlcNAc(b1-2)Man(a1-3)[Fuc(a1-2)Gal(b1-3)GlcNAc(b1-2)Man(a1-6)]Man(b1-4)GlcNAc(b1-4)[Fuc(a1-6)]GlcNAc
# Summary of the method: (§1)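 The binding signal is a Z-score computed within each array. Data were drawn from 3228 arrays in the Consortium for Functional Glycomics database, restricted to those with a known protein sequence. Scores were averaged over arrays of the same protein sequence at different concentrations or buffers, and over linkers, and negative values can be taken as non-binding.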
# Fuc(a1-2)Gal(b1-4)Glc6S = molecular target: Fuc(a1-2)Gal(b1-4)Glc6S
# Summary of the method: as §1
# [2] = molecular target: Fuc(a1-2)Gal(b1-4)GlcNAc(b1-3)Gal(b1-4)GlcNAc(b1-3)Gal(b1-4)GlcNAc
# Summary of the method: as §1
# [3] = molecular target: Fuc(a1-2)Gal(b1-4)GlcNAc6S
# Summary of the method: as §1
# [4] = molecular target: Fuc(a1-2)Gal(b1-4)[Fuc(a1-3)]GlcNAc
# Summary of the method: as §1
# [5] = molecular target: Fuc(a1-2)Gal(b1-4)[Fuc(a1-3)]GlcNAc(b1-3)Gal(b1-4)[Fuc(a1-3)]GlcNAc(b1-3)Gal(b1-4)[Fuc(a1-3)]GlcNAc
# Summary of the method: as §1
# [6] = molecular target: Fuc(a1-2)Gal6S(b1-4)GlcNAc
# Summary of the method: as §1
# [7] = molecular target: Fuc(a1-2)[Gal(a1-3)]Gal(b1-3)GlcNAc(b1-2)Man(a1-3)[Fuc(a1-2)[Gal(a1-3)]Gal(b1-3)GlcNAc(b1-2)Man(a1-6)]Man(b1-4)GlcNAc(b1-4)GlcNAc
# Summary of the method: as §1
# Fuc(a1-3)GlcNAc = molecular target: Fuc(a1-3)GlcNAc
# Summary of the method: as §1
# [8] = molecular target: Fuc(a1-3)[Gal3S(b1-4)]GlcNAc
# Summary of the method: as §1
# Fuc(a1-4)GlcNAc = molecular target: Fuc(a1-4)GlcNAc
# Summary of the method: as §1
# [9] = molecular target: Gal(a1-3)Gal(b1-4)[Fuc(a1-3)]GalNAc
# Summary of the method: as §1
# Gal(a1-4)GlcNAc = molecular target: Gal(a1-4)GlcNAc
# Summary of the method: as §1
# [10] = molecular target: Gal(b1-3)GlcNAc(b1-3)Gal(b1-4)[Fuc(a1-3)]GlcNAc(b1-6)[Gal(b1-3)GlcNAc(b1-3)]Gal(b1-4)Glc
# Summary of the method: as §1
# [11] = molecular target: Gal(b1-3)GlcNAc(b1-3)GalNAc
# Summary of the method: as §1
# [12] = molecular target: Gal(b1-3)[GlcNAc(b1-6)]GlcNAc
# Summary of the method: as §1
# [13] = molecular target: Gal(b1-4)GlcNAc(b1-2)[Gal(b1-4)GlcNAc(b1-4)]Man(a1-3)[GlcNAc(b1-4)][Gal(b1-4)GlcNAc(b1-2)Man(a1-6)]Man(b1-4)GlcNAc(b1-4)GlcNAc
# Summary of the method: as §1
# [14] = molecular target: Gal(b1-4)GlcNAc(b1-3)Gal(b1-4)[Fuc(a1-3)GlcNAc(b1-6)]Gal(b1-4)Glc
# Summary of the method: as §1
# Glc(b1-4)Glc = molecular target: Glc(b1-4)Glc
# Summary of the method: as §1
# [15] = molecular target: GlcNAc(a1-3)Gal(b1-4)GlcNAc
# Summary of the method: as §1
# GlcNAc(b1-3)Gal = molecular target: GlcNAc(b1-3)Gal
# Summary of the method: as §1
# [16] = molecular target: GlcNAc(b1-3)Gal(b1-3)GalNAc
# Summary of the method: as §1
# [17] = molecular target: GlcNAc(b1-3)[GlcNAc(b1-6)]Gal(b1-4)GlcNAc
# Summary of the method: as §1
# [18] = molecular target: GlcNAc(b1-3)[GlcNAc(b1-6)]GlcNAc(b1-4)GlcNAc
# Summary of the method: as §1
# [19] = molecular target: GlcNAc(b1-4)Gal(b1-4)GlcNAc
# Summary of the method: as §1
# [20] = molecular target: GlcNAc6S(b1-3)Gal(b1-4)GlcNAc
# Summary of the method: as §1
# [21] = molecular target: Neu5Ac(a2-3)Gal(b1-3)GlcNAc6S
# Summary of the method: as §1
# [22] = molecular target: Neu5Ac(a2-3)Gal(b1-3)[Fuc(a1-4)]GlcNAc
# Summary of the method: as §1
# [23] = molecular target: Neu5Ac(a2-3)Gal(b1-4)GlcNAc(b1-6)[Gal(b1-3)]GalNAc
# Summary of the method: as §1
# [24] = molecular target: Neu5Ac(a2-3)Gal6S(b1-4)GlcNAc
# Summary of the method: as §1
binder,measurement,setting,value
B1,glycan array binding signal (z-score),[1],-0.012
same,glycan array binding signal (z-score),Fuc(a1-2)Gal(b1-4)Glc6S,3.52
same,glycan array binding signal (z-score),[2],3.03
same,glycan array binding signal (z-score),[3],2.6
same,glycan array binding signal (z-score),[4],2.51
same,glycan array binding signal (z-score),[5],2.68
same,glycan array binding signal (z-score),[6],2.6
same,glycan array binding signal (z-score),[7],-0.407
same,glycan array binding signal (z-score),Fuc(a1-3)GlcNAc,2.85
same,glycan array binding signal (z-score),[8],1.76
same,glycan array binding signal (z-score),Fuc(a1-4)GlcNAc,1.99
same,glycan array binding signal (z-score),[9],2.52
same,glycan array binding signal (z-score),Gal(a1-4)GlcNAc,-0.498
same,glycan array binding signal (z-score),[10],0.584
same,glycan array binding signal (z-score),[11],-0.414
same,glycan array binding signal (z-score),[12],-0.62
same,glycan array binding signal (z-score),[13],-0.348
same,glycan array binding signal (z-score),[14],0.521
same,glycan array binding signal (z-score),Glc(b1-4)Glc,-0.525
same,glycan array binding signal (z-score),[15],-0.512
same,glycan array binding signal (z-score),GlcNAc(b1-3)Gal,-0.501
same,glycan array binding signal (z-score),[16],-0.515
same,glycan array binding signal (z-score),[17],-0.514
same,glycan array binding signal (z-score),[18],-0.567
same,glycan array binding signal (z-score),[19],-0.525
same,glycan array binding signal (z-score),[20],-0.391
same,glycan array binding signal (z-score),[21],-0.493
same,glycan array binding signal (z-score),[22],1.33
same,glycan array binding signal (z-score),[23],-0.444
same,glycan array binding signal (z-score),[24],1.5
